This is an account of results in PubChem BioAssay (NCI).

SMILES strings stand for the structures. The panel holds about 83,000 compounds, 20% with a hit somewhere; the sample as a whole holds those more often.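 Compound tested at a single concentration for 48 hours in 96-well plates; a percent growth value below 10 was scored as active.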 Unmarked numbers belong to inactive results. Active and inactive are the calls of the source.

For this test, the system named is MCF7 breast. The test can be described thus: NCI-60 one-dose screen, 48 h (100 = growth as untreated, 0 = no growth, -100 = all killed). Conditions: 10 µM unless noted.
As to `O=C(COc1ccc(/C=C2\SC(=O)NC2=O)cc1)Nc1ccc(C(=O)/C=C/c2cc3ccccc3nc2Cl)cc1`, the growth was -4.07% (active).

As to `CC(C)Sc1nc(NC2CC2)c(C#N)c(-c2ccccc2)n1`, the growth is 73.7%.

Turning to `O=C(COc1cccc2cccnc12)Nc1ccc(C(=O)/C=C/c2ccc(Cl)cc2)cc1`, the growth was 17.1%. Consider `Oc1ccc(CSc2nnc(-c3ccc(Br)cc3)n2-c2ccccc2)c2cccnc12`, for which the growth is 11%. As to `COc1ccccc1N1CCN(C2=NN=C(c3cccc(Cl)c3)c3ccccc3C2)CC1`, the growth is 17.4%. Turning to `O=C1/C(=C/c2ccc([N+](=O)[O-])cc2)SC(=Nc2ccccc2)N1Nc1ccccc1`, the growth is 44.1%. As to `COc1ccc([C@H]2c3[nH]c4ccccc4c3C[C@@H]3C(=O)N(C4CCN(Cc5ccccc5)CC4)CC(=O)N23)c(OC)c1`, the growth was 51.7%. With `CC1OC(O[C@@H]2[C@H](O)C(CO)OC(O[C@H]3COC(O[C@H]4CC[C@]5(C)[C@H]6CC[C@]78OC[C@@]9(CCC(C)(C)C[C@H]97)[C@H](O)C[C@@]8(C)[C@]6(C)CC[C@H]5C4(C)C)[C@@H](OC4OC(CO)[C@@H](O)[C@@H](O)[C@@H]4O)[C@@H]3O)[C@H]2OC2OC[C@@H](O)[C@@H](O)[C@@H]2O)[C@@H](O)[C@@H](O)[C@H]1O` (some centres not stated), the growth is -55.9% (active). With `N#Cc1c(-c2cccs2)cc(-c2cnccn2)nc1SCC(=O)NNC(=S)Nc1ccc(F)cc1` the figure was 86.1%; with `O=C1NC(=O)c2c1c1c3ccccc3ccc1c1[nH]c3ccccc3c21`, 3.61% (active). `COc1ccc(-c2ccc3c4c(cccc24)C(=O)N(N2C(=O)c4cccc5cccc(c45)C2=O)C3=O)cc1`: the growth is 15.6%. As to `NS(=O)(=O)c1ccc(Nc2nc(N/N=C/c3ccc(C(F)(F)F)cc3)nc(Nc3ccccc3)n2)cc1`, the growth was 10.3%.

Regarding `COc1cc(CNC(=O)/C=C/c2ccccc2)ccc1OCC(=O)NO`, the growth was 89.9%.

Take `NS(=O)(=O)c1ccc(Nc2nc(N/N=C/c3ccc(F)cc3)nc(Nc3ccccc3)n2)cc1`: the growth was 28.6%.

As for `C=C1C(=O)O[C@@H]2C[C@@H](C)[C@H](OC)CC(=O)[C@](C)(OC(C)=O)C[C@H](OC(=O)/C(C)=C\C)[C@@H]12`, the growth was 56.5%. Take `O=C(c1ccc(O)cc1)[C@@H]1[C@@H]2CCCN2[C@@]2(C(=O)N(C(=O)c3ccc(F)cc3)c3ccccc32)[C@H]1c1ccc(F)cc1`: the growth was 86.3%. For `Cc1ccc(-n2cc(/C=C/C(=O)c3ccc(S(C)(=O)=O)cc3)c(-c3ccc(S(C)(=O)=O)cc3)n2)cc1`, the growth is 64.8%. In the case of `Cc1ccc(Cc2cnc(NC(=O)/C(C#N)=C/c3ccc(-c4ccc(Cl)cc4)o3)s2)cc1`, the growth is 81.8%. Regarding `C=C(C)C(=O)O[C@H]1C[C@@]2(C)OC(=CC2=O)/C(C)=C\[C@H]2OC(=O)C(=C)[C@H]12`, the growth is 11.7%. Consider `CCN(CC)CCN1C(=O)c2c(c3c4cc(Br)ccc4[nH]c3c3ccc4ccccc4c23)C1=O`, for which the growth was -80% (active). `Oc1ccc(CSc2nnc(-c3ccc(Oc4ccccc4)cc3)o2)c2cccnc12`: the growth is 16%. With `O=C1c2c(c3c4cccnc4[nH]c3c3ccc4ccccc4c23)C(=O)N1CCN1CCOCC1`, the growth was 15.9%. Take `O=c1[nH]c(CCl)nc2c1cnn2-c1ccccc1`: the growth was 79.5%. With `C=C1C(=O)O[C@@H]2/C=C(/C)C3=CC(=O)[C@@](C)(C[C@H](OC(=O)/C(C)=C\C)[C@@H]12)O3`, the growth is 13.2%.

With `O=C1CC2(CCOCC2)Oc2ncccc21`, the growth is 12.7%. With `O=C(Nc1ccc(F)cc1)c1cc(-c2ccc(F)cc2F)ccc1O` the figure was 2.19% (active); with `COc1ccc(/C=N\NC(=O)c2ccc3nc(-c4ccc(Br)cc4)[nH]c3c2)cc1`, 15.8%. Consider `O=C(O)c1ccc(-n2cc(CNc3ccc(Cl)cc3)c(-c3ccc(F)cc3)n2)cc1`, for which the growth was 80.1%. With `COc1cc(/C=N/n2cnc3oc(-c4ccccc4)cc3c2=N)cc(CN2CCCC2)c1O` the figure was -79.3% (active); with `CCOC(=O)c1c(NCC(=O)Nc2cccc(Cl)c2)sc2c1CCCC2`, 43%; with `Cc1ccc(-c2csc(N/N=C/c3nc4ccccc4n3C3CC3)n2)cc1`, 50.2%. With `C#C[C@]1(O)CC[C@H]2[C@@H]3CC=C4c5sc(Nc6cccc(C)n6)nc5CC[C@]4(C)[C@H]3CC[C@@]21C`, the growth was -41.5% (active).
